# According to PubChem BioAssay (NCATS):
# Results filed as inconclusive are left out. Entries that show only a call come without a potency. Activity calls are given as the source filed them. The call rests on the fitted dose curve; in most records, active means well fitted inhibition curve with a large enough effect; inconclusive means small, poorly fitted or top-dose-only effect; inactive means flat fitted curve, though single readings scatter.
# Tests used:
# Assay in all cases: qHTS profiling for inhibitors of Plasmodium falciparum proliferation (AID 504749); further: nearly all actives have a fitted effect of over 60% in size
# Conditions in all cases: P. falciparum in erythrocytes, SYBR Green DNA, 72 h; series mostly up to 28.7 µM
# [1] = tested on: P94_40
# Method in brief: (§1)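 Fluorescence of SYBR Green-bound parasite DNA, read at 485/535 nm, served as the growth measure. Infected erythrocytes were cultured with compound 72 h; artemisinin (0.29 uM) and DMSO wells defined the normalization range.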
# [2] = tested on: PAD
# Method in brief: as §1
# [3] = tested on: PC15
# Method in brief: as §1
# [4] = tested on: PC26
# Method in brief: as §1
# [5] = tested on: PC49
# Method in brief: as §1
# [6] = tested on: SC27B
# Method in brief: as §1
# [7] = tested on: TAB109
# Method in brief: as §1
# [8] = tested on: TAB113
# Method in brief: as §1
# [9] = tested on: TAB165
# Method in brief: as §1
# [10] = tested on: W2
# Method in brief: as §1
# Potency means the concentration at half of the fitted maximal effect.
Structure (SMILES),Potency [1],Potency [2],Potency [3],Potency [4],Potency [5],Potency [6],Potency [7],Potency [8],Potency [9],Potency [10]
NC(=O)c1cccnc1,inactive,inactive,inactive,inactive,inactive,inactive,inactive,inactive,inactive,inactive
CC[C@H](C)C(=O)O[C@H]1C[C@@H](C)C=C2C=C[C@H](C)[C@H](CC[C@@H]3C[C@@H](O)CC(=O)O3)[C@H]21,inactive,inactive,inactive,inactive,inactive,inactive,inactive,inactive,inactive,–
CNNCc1ccc(C(=O)NC(C)C)cc1,inactive,inactive,inactive,inactive,inactive,inactive,inactive,inactive,inactive,–
Nc1nc(N)c2nc(CNc3ccc(C(=O)NC(CCC(=O)O)C(=O)O)cc3)cnc2n1 (centres undefined),inactive,inactive,inactive,inactive,inactive,inactive,inactive,inactive,inactive,inactive
CCC(C)(C)c1ccc(CC(C)CN2C[C@@H](C)O[C@@H](C)C2)cc1 (some centres undefined),inactive,inactive,inactive,inactive,inactive,inactive,inactive,inactive,inactive,–
S=P(N1CC1)(N1CC1)N1CC1,inactive,inactive,inactive,inactive,inactive,inactive,inactive,inactive,inactive,inactive
Cc1cccc(Nc2ccncc2S(=O)(=O)NC(=O)NC(C)C)c1,inactive,inactive,inactive,inactive,inactive,inactive,inactive,inactive,inactive,inactive
COc1nc(N)nc2c1ncn2[C@@H]1O[C@H](CO)[C@@H](O)[C@@H]1O,inactive,inactive,inactive,inactive,inactive,inactive,inactive,inactive,inactive,inactive
COc1ncnc(NS(=O)(=O)c2ccc(N)cc2)c1OC,inactive,inactive,inactive,inactive,inactive,inactive,inactive,inactive,inactive,inactive
C#CCN[C@@H]1CCc2ccccc21,inactive,inactive,inactive,inactive,inactive,inactive,inactive,inactive,inactive,inactive
O=NN(CCCl)C(=O)NC1CCCCC1,inactive,inactive,inactive,inactive,inactive,inactive,inactive,inactive,inactive,inactive
CN(C)CCc1c[nH]c2ccc(CS(=O)(=O)N3CCCC3)cc12,inactive,inactive,inactive,inactive,inactive,inactive,inactive,inactive,inactive,inactive
CCc1cc(C(N)=S)ccn1,inactive,inactive,inactive,inactive,inactive,inactive,inactive,inactive,inactive,inactive
O=c1cc(O)c(Cl)c[nH]1,inactive,inactive,inactive,inactive,inactive,inactive,inactive,inactive,inactive,inactive
CCc1c2c(nc3ccc(OC(=O)N4CCC(N5CCCCC5)CC4)cc13)-c1cc3c(c(=O)n1C2)COC(=O)[C@]3(O)CC,inactive,inactive,inactive,inactive,inactive,inactive,inactive,inactive,inactive,–
COc1ccc(-c2ccc3cc(C(=O)O)ccc3c2)cc1C12CC3CC(CC(C3)C1)C2,inactive,inactive,inactive,inactive,inactive,inactive,inactive,inactive,inactive,–
CC1=NN(c2ccccc2)C(=O)C1,inactive,inactive,inactive,inactive,inactive,inactive,inactive,inactive,inactive,–
CNS(=O)(=O)Cc1ccc2[nH]cc(CCN(C)C)c2c1,inactive,inactive,inactive,inactive,inactive,inactive,inactive,inactive,inactive,–
Cc1cccc(N(C)C(=S)Oc2ccc3ccccc3c2)c1,inactive,inactive,inactive,inactive,inactive,inactive,inactive,inactive,inactive,inactive
COc1ccc(C(=O)CC(=O)c2ccc(C(C)(C)C)cc2)cc1,inactive,inactive,inactive,inactive,inactive,inactive,inactive,inactive,inactive,–

Structure (SMILES),Potency [1],Potency [2],Potency [3],Potency [4],Potency [5],Potency [6],Potency [7],Potency [8],Potency [9],Potency [10]
CC(=O)Oc1ccccc1C(=O)Nc1ncc([N+](=O)[O-])s1,inactive,inactive,inactive,inactive,inactive,inactive,inactive,inactive,inactive,–
COc1cnc(NS(=O)(=O)c2ccc(N)cc2)nc1,inactive,inactive,inactive,inactive,inactive,inactive,inactive,inactive,inactive,inactive
NC(N)=NC(N)=NCCc1ccccc1,inactive,inactive,inactive,inactive,inactive,inactive,inactive,inactive,inactive,inactive
OC(Cn1cncn1)(Cn1cncn1)c1ccc(F)cc1F,inactive,inactive,inactive,inactive,inactive,inactive,inactive,inactive,inactive,inactive
CC[C@H](NC(C)C)[C@H](O)c1ccc(O)c2[nH]c(=O)ccc12,inactive,inactive,inactive,inactive,inactive,inactive,inactive,inactive,inactive,inactive
Cc1noc(NS(=O)(=O)c2ccc(N)cc2)c1C,inactive,inactive,inactive,inactive,inactive,inactive,inactive,inactive,inactive,–
CN1CCN(c2c(F)cc3c(=O)c(C(=O)O)cn4c3c2OCN4C)CC1,inactive,inactive,inactive,inactive,inactive,inactive,inactive,inactive,inactive,–
CNC1CCCN(c2c(F)cc3c(=O)c(C(=O)O)cn(C4CC4)c3c2OC)C1 (centres undefined),inactive,inactive,inactive,inactive,inactive,inactive,inactive,inactive,inactive,–
CC(C)NCC(O)c1ccc(NS(C)(=O)=O)cc1 (centres undefined),inactive,inactive,inactive,inactive,inactive,inactive,inactive,inactive,inactive,inactive
COc1c(N2CCNC(C)C2)c(F)cc2c(=O)c(C(=O)O)cn(C3CC3)c12 (centres undefined),inactive,inactive,inactive,inactive,inactive,inactive,–,inactive,inactive,inactive
CN1CCCC(n2nc(Cc3ccc(Cl)cc3)c3ccccc3c2=O)CC1 (centres undefined),inactive,–,–,–,inactive,–,–,–,–,6.01 µM (active)
CNCC[C@H](Oc1cccc2ccccc12)c1cccs1,10 µM (active),11.2 µM (active),5.01 µM (active),8.49 µM (active),4.47 µM (active),–,7.08 µM (active),8.91 µM (active),12.6 µM (active),1.9 µM (active)
Oc1c(Cl)cc(Cl)c2cccnc12,11.2 µM (active),–,inactive,inactive,inactive,–,–,–,10 µM (active),–
CC(N)C12CC3CC(CC(C3)C1)C2 (centres undefined),–,inactive,inactive,inactive,inactive,–,–,–,–,6.75 µM (active)
CCn1cc(C(=O)O)c(=O)c2cc(F)c(N3CCNCC3)cc21,–,inactive,inactive,inactive,inactive,inactive,–,inactive,inactive,2.56 µM (active)
COC(=O)Nc1nc2ccc(C(=O)c3ccccc3)cc2[nH]1,inactive,inactive,inactive,–,inactive,inactive,inactive,inactive,inactive,–
CCOC(=O)[C@H](CCc1ccccc1)N[C@H]1CS[C@H](c2cccs2)CN(CC(=O)O)C1=O,–,–,inactive,inactive,inactive,–,inactive,inactive,–,–
COc1cc(NS(=O)(=O)c2ccc(N)cc2)nc(OC)n1,inactive,inactive,inactive,–,inactive,inactive,inactive,inactive,inactive,inactive
CCOC(=O)c1ccc(OC(=O)CCCCCN=C(N)N)cc1,inactive,–,–,–,inactive,inactive,–,–,–,–
CN(Cc1cc(Br)cc(Br)c1N)C1CCCCC1,–,inactive,inactive,inactive,inactive,inactive,inactive,inactive,–,4.26 µM (active)

Structure (SMILES),Potency [1],Potency [2],Potency [3],Potency [4],Potency [5],Potency [6],Potency [7],Potency [8],Potency [9],Potency [10]
Cc1nnc(NS(=O)(=O)c2ccc(N)cc2)s1,inactive,–,inactive,inactive,inactive,inactive,inactive,inactive,inactive,inactive
O=C(O)c1cn(C2CC2)c2cc(N3CCNCC3)c(F)cc2c1=O,–,inactive,inactive,–,inactive,inactive,2.24 µM (active),inactive,–,4.55 µM (active)
CC(C)OC(=O)C(C(=O)OC(C)C)=C1SC=CS1,–,inactive,inactive,inactive,inactive,inactive,inactive,inactive,inactive,inactive
CCCc1nc(C)c2c(=O)[nH]c(-c3cc(S(=O)(=O)N4CCN(CC)CC4)ccc3OCC)nn12,inactive,–,–,inactive,–,–,inactive,inactive,–,–
C[C@@H](NCCCc1cccc(C(F)(F)F)c1)c1cccc2ccccc12,5.01 µM (active),2 µM (active),11.2 µM (active),4.78 µM (active),–,6.31 µM (active),4.47 µM (active),3.55 µM (active),3.98 µM (active),1.69 µM (active)
Nc1ccc(S(=O)(=O)Nc2ccccn2)cc1,–,inactive,inactive,inactive,inactive,inactive,inactive,inactive,inactive,inactive
O=c1oc2c(O)c(O)cc3c(=O)oc4c(O)c(O)cc1c4c23,–,–,6.31 µM (active),–,inactive,–,–,–,1.41 µM (active),1.9 µM (active)
COc1cccc(N(C)C(=S)Oc2ccc3c(c2)CCCC3)n1,–,inactive,inactive,inactive,inactive,inactive,inactive,–,–,–
COc1cc2c(Nc3ccc(Br)cc3F)ncnc2cc1OCC1CCN(C)CC1,2.82 µM (active),2.24 µM (active),7.08 µM (active),–,–,2.82 µM (active),2.24 µM (active),2.24 µM (active),3.55 µM (active),3.38 µM (active)
CCOC(=O)c1ccc(C#Cc2ccc3c(c2)C(C)(C)CCS3)nc1,inactive,inactive,inactive,–,inactive,inactive,–,–,–,–
CCOc1cc(N)c(Cl)cc1C(=O)NCC1CN(Cc2ccc(F)cc2)CCO1 (centres undefined),11.2 µM (active),11.2 µM (active),–,–,–,8.91 µM (active),10 µM (active),14.1 µM (active),6.31 µM (active),7.57 µM (active)
CCCCCCNC(=O)n1cc(F)c(=O)[nH]c1=O,–,10 µM (active),–,–,–,–,–,–,10 µM (active),4.78 µM (active)
CC(C)(C)C(=O)OCOP(=O)(COCCn1cnc2c(N)ncnc21)OCOC(=O)C(C)(C)C,–,inactive,–,–,inactive,inactive,–,–,–,–
Cc1oc(=O)oc1CN1CCN(c2cc3c(cc2F)c(=O)c(C(=O)O)c2n3C(C)S2)CC1 (centres undefined),7.94 µM (active),–,–,–,inactive,8.91 µM (active),4.47 µM (active),7.94 µM (active),5.01 µM (active),4.78 µM (active)
CC1=CC(=O)c2ccccc2C1=O,inactive,inactive,–,inactive,inactive,inactive,inactive,inactive,inactive,6.01 µM (active)
N[C@@H](Cc1ccc(O)c(O)c1)C(=O)O,–,–,–,inactive,–,–,–,–,–,–
CCn1cc(C(=O)O)c(=O)c2cc(F)c(N3CCN(C)CC3)cc21,–,inactive,inactive,inactive,inactive,–,–,–,–,–
CCCCOc1ccc(CC(=O)NO)cc1,2 µM (active),1.41 µM (active),inactive,–,inactive,–,2.24 µM (active),–,3.16 µM (active),0.572 µM (active)
CNC(=O)c1cc(Oc2ccc(NC(=O)Nc3ccc(Cl)c(C(F)(F)F)c3)cc2)ccn1,–,2.24 µM (active),7.08 µM (active),3.38 µM (active),8.91 µM (active),5.01 µM (active),–,11.2 µM (active),5.62 µM (active),15.1 µM (active)
